# Active and inactive are the calls of the source. How the source made its calls: active means hit-call score of the fitted dose curve at least 0.9, where 1 is the maximum; inactive means score below 0.9.
# Read-out: Cellular tumor antigen p53 (Homo sapiens) (UniProt P04637)
# Assay: LTEA_HepaRG_TP53: Life Technologies and Expression Analysis (LTEA) Assay for Tumor Protein P53 (TP53) using HepaRG (AID 2283537)
# Conditions: mRNA level, 48 h; actives raise or lower the signal
# Outline: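 Read-out is TP53 transcript level by microfluidic qRT-PCR, normalised to three housekeeping genes and fitted bidirectionally against DMSO. Human HepaRG cells received compounds for 48 h, highest concentration 100 uM.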
# Sequence of Cellular tumor antigen p53 (Homo sapiens) (P04637 whole entry, looked up): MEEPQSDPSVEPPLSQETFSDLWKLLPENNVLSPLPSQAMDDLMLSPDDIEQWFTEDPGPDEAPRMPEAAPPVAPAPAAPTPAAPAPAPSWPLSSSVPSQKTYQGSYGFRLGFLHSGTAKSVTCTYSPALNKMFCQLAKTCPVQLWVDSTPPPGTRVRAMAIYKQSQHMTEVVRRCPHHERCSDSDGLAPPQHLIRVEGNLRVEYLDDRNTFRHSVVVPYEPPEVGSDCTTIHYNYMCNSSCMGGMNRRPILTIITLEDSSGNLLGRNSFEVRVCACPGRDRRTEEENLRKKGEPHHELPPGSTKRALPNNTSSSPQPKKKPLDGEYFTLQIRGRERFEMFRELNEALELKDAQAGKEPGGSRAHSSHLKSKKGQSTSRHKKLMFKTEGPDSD
Compound,outcome,AC50
C=C(C)CN(CC)c1c([N+](=O)[O-])cc(C(F)(F)F)cc1[N+](=O)[O-],inactive,
N#Cc1c[nH]cc1-c1cccc2c1OC(F)(F)O2,,71.3 µM (active)
CCOc1nc(C(Cl)(Cl)Cl)ns1,,1.01 µM (active)
CCN(CC)c1nc(C)cc(OP(=S)(OC)OC)n1,inactive,
O=C(Nc1ccccc1-c1ccc(Cl)cc1)c1cccnc1Cl,inactive,
COC(=O)NS(=O)(=O)c1ccc(N)cc1,inactive,
CC(C)NC(=O)N1CC(=O)N(c2cc(Cl)cc(Cl)c2)C1=O,inactive,
CC(C)Oc1cccc(NC(=O)c2ccccc2C(F)(F)F)c1,inactive,
O=C1C2CC=CCC2C(=O)N1SC(Cl)(Cl)Cl (stereo not given),inactive,
OC(c1ccc(Cl)cc1)(c1ccc(Cl)cc1)C(Cl)(Cl)Cl,,50 µM (active)
COc1ccc(-c2ccccc2)cc1NNC(=O)OC(C)C,inactive,
CCCC(=NOCC)C1=C(O)CC(CC(C)SCC)CC1=O (stereo not given),inactive,
CC1(C)C(C=C(Cl)Cl)C1C(=O)OC(C#N)c1cccc(Oc2ccccc2)c1 (stereo not given),inactive,
CO/N=C(/C1=NOCCO1)c1ccccc1Oc1ncnc(Oc2ccccc2Cl)c1F,,27.1 µM (active)
CNC(=O)N(C)c1nnc(C(C)(C)C)s1,inactive,
N#CN=C1SCCN1Cc1ccc(Cl)nc1,inactive,
CCCCOCN(C(=O)CCl)c1c(CC)cccc1CC,inactive,

Compound,outcome,AC50
Nc1cnn(-c2ccccc2)c(=O)c1Cl,inactive,
O=c1n(Cl)c(=O)n(Cl)c(=O)n1Cl,inactive,
CNC(=O)Oc1cccc2ccccc12,inactive,
CC(C)N1C(=O)N(c2ccccc2)CSC1=NC(C)(C)C,,76.2 µM (active)
CCSC(=O)N1CCCCCC1,inactive,
COP(=O)(OC)O/C(C)=C/C(=O)N(C)C,inactive,
Nc1c(Cl)c(F)nc(OCC(=O)O)c1Cl,inactive,
Cc1cc(C)nc(Nc2ccccc2)n1,inactive,
N#Cc1c(Cl)cccc1Cl,inactive,
CC1(C)C(C(=O)OC(C#N)c2cccc(Oc3ccccc3)c2)C1(C)C (stereo not given),inactive,
COCC(C)N(C(=O)CCl)c1c(C)csc1C (stereo not given),inactive,
Cc1c(COC(=O)[C@@H]2[C@H](/C=C(\Cl)C(F)(F)F)C2(C)C)cccc1-c1ccccc1,inactive,
CCCN(CC)CC1COC2(CCC(C(C)(C)C)CC2)O1 (stereo not given),inactive,
COC(=O)c1c(C(F)F)nc(C(F)(F)F)c(C2=NCCS2)c1CC(C)C,inactive,
CCCCC(O)(Cn1cncn1)c1ccc(Cl)cc1Cl (stereo not given),,72.4 µM (active)
CC(C)N1C(=O)c2ccccc2NS1(=O)=O,inactive,
CCOP(=S)(OCC)Oc1nc(Cl)n(C(C)C)n1,inactive,

# Read-out: UDP glucuronosyltransferase (UGT1A1), UGT1A1 (gene 54658)
# Assay: LTEA_HepaRG_UGT1A1: Life Technologies and Expression Analysis (LTEA) Assay for UDP glucuronosyltransferase (UGT1A1) using HepaRG (AID 2283538)
# Conditions: mRNA level, 48 h; actives raise or lower the signal
# Outline: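 HepaRG cells, 0.5% DMSO vehicle, 48 h exposure in serum-free induction medium to 8-point half-log series topping at 100 uM, in duplicate. UGT1A1 mRNA by Fluidigm qRT-PCR, normalized to ACTB/GAPDH/POLR2A; bidirectional fit versus DMSO.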
Compound,AC50,outcome
C=C(C)CN(CC)c1c([N+](=O)[O-])cc(C(F)(F)F)cc1[N+](=O)[O-],50 µM (active),
N#Cc1c[nH]cc1-c1cccc2c1OC(F)(F)O2,34.3 µM (active),
CCOc1nc(C(Cl)(Cl)Cl)ns1,,inactive
CCN(CC)c1nc(C)cc(OP(=S)(OC)OC)n1,12.8 µM (active),
O=C(Nc1ccccc1-c1ccc(Cl)cc1)c1cccnc1Cl,,inactive
COC(=O)NS(=O)(=O)c1ccc(N)cc1,,inactive
CC(C)NC(=O)N1CC(=O)N(c2cc(Cl)cc(Cl)c2)C1=O,4.3 µM (active),
CC(C)Oc1cccc(NC(=O)c2ccccc2C(F)(F)F)c1,29.4 µM (active),
O=C1C2CC=CCC2C(=O)N1SC(Cl)(Cl)Cl (stereo not given),,inactive
OC(c1ccc(Cl)cc1)(c1ccc(Cl)cc1)C(Cl)(Cl)Cl,85.3 µM (active),
COc1ccc(-c2ccccc2)cc1NNC(=O)OC(C)C,,inactive
CCCC(=NOCC)C1=C(O)CC(CC(C)SCC)CC1=O (stereo not given),50.2 µM (active),
CC(C)=CC1C(C(=O)OCc2coc(Cc3ccccc3)c2)C1(C)C (stereo not given),39.4 µM (active),
CC1(C)C(C=C(Cl)Cl)C1C(=O)OC(C#N)c1cccc(Oc2ccccc2)c1 (stereo not given),17.3 µM (active),
CO/N=C(/C1=NOCCO1)c1ccccc1Oc1ncnc(Oc2ccccc2Cl)c1F,35.8 µM (active),
CNC(=O)N(C)c1nnc(C(C)(C)C)s1,,inactive
N#CN=C1SCCN1Cc1ccc(Cl)nc1,,inactive
CCCCOCN(C(=O)CCl)c1c(CC)cccc1CC,50 µM (active),

Compound,AC50,outcome
Nc1cnn(-c2ccccc2)c(=O)c1Cl,50 µM (active),
O=c1n(Cl)c(=O)n(Cl)c(=O)n1Cl,,inactive
CNC(=O)Oc1cccc2ccccc12,50 µM (active),
CC(C)N1C(=O)N(c2ccccc2)CSC1=NC(C)(C)C,88.8 µM (active),
CCSC(=O)N1CCCCCC1,,inactive
COP(=O)(OC)O/C(C)=C/C(=O)N(C)C,,inactive
Nc1c(Cl)c(F)nc(OCC(=O)O)c1Cl,,inactive
Cc1cc(C)nc(Nc2ccccc2)n1,68.6 µM (active),
O=C(O)c1c(Cl)ccc2cc(Cl)cnc12,,inactive
N#Cc1c(Cl)cccc1Cl,,inactive
CC1(C)C(C(=O)OC(C#N)c2cccc(Oc3ccccc3)c2)C1(C)C (stereo not given),50 µM (active),
COCC(C)N(C(=O)CCl)c1c(C)csc1C (stereo not given),22.2 µM (active),
Cc1c(COC(=O)[C@@H]2[C@H](/C=C(\Cl)C(F)(F)F)C2(C)C)cccc1-c1ccccc1,11.7 µM (active),
CCCN(CC)CC1COC2(CCC(C(C)(C)C)CC2)O1 (stereo not given),,inactive
COC(=O)c1c(C(F)F)nc(C(F)(F)F)c(C2=NCCS2)c1CC(C)C,5.73 µM (active),
CCCCC(O)(Cn1cncn1)c1ccc(Cl)cc1Cl (stereo not given),81.4 µM (active),
CC(C)N1C(=O)c2ccccc2NS1(=O)=O,,inactive
CCOP(=S)(OCC)Oc1nc(Cl)n(C(C)C)n1,12.5 µM (active),

# Source: PubChem BioAssay (EPA / NIEHS)
